Results reported in PubChem BioAssay (NCATS).
Results filed as inconclusive are left out. Activity calls are given as the source filed them. The call rests on the fitted dose curve; in most records, active means well fitted cell-killing curve with a large enough effect; inconclusive means small, poorly fitted or top-dose-only effect, or effect the other way; inactive means flat fitted curve, though single readings scatter.

Tests used:
Test in all cases: Primary qHTS to identify gynecologic anti-cancer compounds using libraries of approved drugs and bioactive compounds (AID 1345084); further: nearly all actives have a fitted effect of over 55% in size
C33A = conditions: Gynecologic cancer cell panel viability, ATPlite luminescence, 48 h; series mostly up to 57.5 µM
Outline: (§1)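 Five-concentration response, 48 h; readout is ATP-driven luciferase luminescence.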

CAOV3 = conditions: Gynecologic cancer cell panel viability, ATPlite luminescence, 48 h; series mostly up to 57.5 µM
Outline: as §1

CASKI = conditions: Gynecologic cancer cell panel viability, ATPlite luminescence, 48 h; series mostly up to 57.5 µM
Outline: as §1

Es-2 = conditions: Gynecologic cancer cell panel viability, ATPlite luminescence, 48 h; series mostly up to 57.5 µM
Outline: as §1

HeLa = conditions: Gynecologic cancer cell panel viability, ATPlite luminescence, 48 h; series mostly up to 57.5 µM
Outline: as §1

Hek293T = conditions: Gynecologic cancer cell panel viability, ATPlite luminescence, 48 h, control line for the selectivity index; series mostly up to 57.5 µM
Outline: as §1

JEG-3 = conditions: Gynecologic cancer cell panel viability, ATPlite luminescence, 48 h; series mostly up to 57.5 µM
Outline: as §1

OV90 = conditions: Gynecologic cancer cell panel viability, ATPlite luminescence, 48 h; series mostly up to 57.5 µM
Outline: as §1

Measured: Potency
Potency means the concentration at half of the fitted maximal effect.

COc1ccc(S(=O)(=O)Nc2cc(Cl)cc(Cl)c2OC)cc1N1CCNCC1
inactive: all assays above

C[C@@H]1C[C@H]2O[C@@]3(O[C@@H]2C(C)(C)O)C(O)[C@@]2(C)C4CCC5C(C)(C)[C@@H](O[C@H]6OC[C@H](O)[C@@H](O)[C@@H]6O)CC[C@@]56C[C@@]46CC[C@]2(C)C13 (some centres not stated)
inactive: all assays above

CCCCC1CCN(CCCN2C(=O)CCc3ccccc32)CC1
inactive: all assays above

OC1(CN2CCC(COc3noc4cccc(O[C@@H]5CCOC5)c34)CC2)CCOCC1
inactive: all assays above

O=C(Nc1ccccc1Br)NC1CCN(c2ccc(C(F)(F)F)cn2)C1 (configuration not stated)
inactive: all assays above

COc1ccncc1C(=O)NC(=O)Nc1ccc(-c2ccccc2)c(C(F)(F)F)c1
inactive: all assays above

Cc1ccc(-c2ncc[nH]2)cc1NC(=O)c1ccc(OCc2ccccn2)cc1
inactive: all assays above

O=C(Nc1ccc(Cl)cc1)c1ccccc1NCc1ccncc1
inactive: all assays above

O=C(Nc1cc(C(F)(F)F)cc(C(F)(F)F)c1)c1cnc(Cl)nc1C(F)(F)F
inactive: all assays above

CCCCOc1ccc(S(=O)(=O)n2c(C)nc3ccccc32)cc1
inactive: all assays above

CC(=O)O[C@]1(C(C)=O)CC[C@H]2[C@@H]3CCC4=CC(=O)CCC4=C3[C@@H](c3ccc(N(C)C)cc3)C[C@@]21C
inactive: all assays above

CN(C)c1ccnc2sc3c(=O)n(N4CCCCCC4)cnc3c12
inactive: all assays above

COc1ccc(S(=O)(=O)n2cnc3cc(C)c(C)cc32)cc1
inactive: all assays above

CN(C)N(C)C(=O)[C@@]1(Cc2ccccc2)CCCN(C(=O)[C@@H](Cc2c[nH]c3ccccc23)NC(=O)C(C)(C)N)C1
inactive: all assays above

C=C(C(=O)OC[C@H]1O[C@@H](OC(=O)/C=C/c2ccccc2)[C@H](O)[C@@H](O)[C@@H]1O)C(O)CO (some centres not stated)
inactive: all assays above

CCC/C=C/C=C/C1CC(O)C2(O)C(=O)OCC12 (configuration not stated)
inactive: all assays above

C/C(=C/C=C\C=C\Cc1cnco1)[C@@H](O)C(C)(C)C(N)=O
inactive: all assays above

CC(C)=C[C@@H]1[C@H](CO[C@@H]2O[C@H](CO)[C@@H](O)[C@H](O)[C@H]2O)C1(C)C
inactive: all assays above

O=C(NCCCc1ccccc1)C1CCC(CNS(=O)(=O)c2cccc3nsnc23)CC1 (configuration not stated)
inactive: all assays above

C=C1C(=O)O[C@H]2C1CCC(C)=C1C(=O)C=C(C)[C@@]12O (some centres not stated)
inactive: all assays above

CCOc1ccc(-n2c([C@@H](C)N(Cc3cccnc3)C(=O)Cc3ccc(OC(F)(F)F)cc3)nc3ncccc3c2=O)cc1
inactive: all assays above

CCn1c(N)c(C(=O)NC)c(=O)c2ccc(C#CC(C)(O)COC)nc21 (configuration not stated)
inactive: all assays above

COC(=O)/C=C/C=C/C(=O)OC1C=C2COC(=O)C2(O)C2(C)CCCC(C)(C)C12 (configuration not stated)
inactive: all assays above

O=C(NC[C@H]1CN(c2ccc(N3CCOCC3=O)cc2)C(=O)O1)c1ccc(Cl)s1
inactive: all assays above

Cn1ccc(NC(=O)c2cc(Oc3ccc(C(=O)N4CCC4)c(F)c3)c3c(c2)OC(C)(C)C3)n1
inactive: all assays above

C=C1C(OC2OC(CO)C(O)C(O)C2O)CC2C(C)(C)C(O)CCC2(C)C1CC/C(C)=C\COC(=O)CC(=O)O (configuration not stated)
inactive: all assays above

CC(=O)O[C@@H]1C[C@@]2(C)C(CC[C@]3(C)C2CC=C2C4CC(C)(C)CC[C@]4(C(=O)O)CC[C@]23C)C(C)(C)[C@H]1O (some centres not stated)
inactive: all assays above

COc1ccc(-c2csc(NC(=O)[C@H]3CCCCN3S(=O)(=O)c3ccc(C)cc3)n2)cc1
inactive: all assays above

CCOC(=O)c1ccc(OCCC2CCN(c3ccc(C)nn3)CC2)cc1
inactive: all assays above

COC(=O)C(Cc1ccc(OCCn2c(=O)sc3cc(C(=O)c4ccccc4)ccc32)cc1)C(=O)OC
inactive: all assays above

C=C1C(=O)O[C@@H]2C[C@]3(C)[C@@H](CCC(C)O)[C@@H]3C[C@H]12 (some centres not stated)
inactive: all assays above

N#Cc1cccc(C(=O)Nc2cc(-c3ccccc3)nn2-c2ccccc2)c1
inactive: all assays above

O=C(O)c1cccc(-c2ccc(-c3cn(C(=O)N4CCCCC4Cc4ccccc4)nn3)cc2)c1 (configuration not stated)
inactive: all assays above

CNC(=O)c1ccc2c(c1)CCO[C@H]2CCN1CCN(c2ccc(OC)cc2)CC1
inactive: all assays above

CC(=O)O[C@@H]1[C@@H](OC(C)=O)[C@H](C)O[C@@H](O[C@H]2[C@@H]3C=CO[C@@H](O[C@@H]4O[C@H](CO)[C@@H](O)[C@H](O)[C@H]4O)[C@@H]3[C@@]3(CO)O[C@@H]23)[C@@H]1OC(=O)/C=C/c1ccccc1
inactive: all assays above

Cc1cc(-c2nc3cc(F)ccc3s2)ccc1NC(=O)[C@@H](N)CCCCN
active: C33A 17.8 µM | CAOV3 28.2 µM | CASKI 14.1 µM | Es-2 15.8 µM | HeLa 14.1 µM | Hek293T 12.6 µM | JEG-3 14.1 µM | OV90 8.91 µM

O=c1[nH]c2ccccc2n1CCN1CCN(c2cccc(C(F)(F)F)c2)CC1
inactive: all assays above

C=C1CCC2[C@](C)(CCC[C@@]2(C)C=O)[C@H]1CC/C(C)=C/CO (some centres not stated)
inactive: all assays above

CC[C@H]1CN(c2nc(N)c(C(N)=O)nc2Cl)CCN1C1CCN(Cc2ccc(Cl)cc2)CC1
inactive: all assays above

O=C1c2ccc(Nc3ccc(F)cc3F)cc2CCc2ccc(OCC(O)CO)cc21 (configuration not stated)
inactive: all assays above

N#Cc1ccc(N2N=C3c4ccc(C(=O)O)cc4CC[C@@H]3[C@@H]2C2CCCC2)cc1Cl
inactive: all assays above

Cn1nc(C(C)(C)C)cc1C(=O)N[C@@H](Cc1cccc(Cl)c1)C(=O)NCC#N
inactive: all assays above

Cc1ccc(F)cc1S(=O)(=O)N[C@@H]1CCN(Cc2ccc(OC(C)C)cc2)C1
inactive: all assays above

CC1=C(C(=O)Nc2cc(Cl)ccc2Cl)C(c2ccco2)C2=C(CCCC2=O)N1 (configuration not stated)
inactive: all assays above
